# Test results from article PMC8384837, “Expanding the binding specificity for RNA recognition by a PUF domain”.
# Residue numbers refer to the chain shown, from its start.
# How the values were obtained:
# Test in all cases: yeast three-hybrid, YBZ-1, SC-Leu-His + 0.5 mM 3-AT, 4 days
# Conditions in all cases: tags: N-Gal4 AD-HA kept; label: inside an RPR1-promoter hybrid RNA with tandem MS2 sites; ssRNA
# [1] = molecular target: PUM1 PUF domain R3-GHP (Homo sapiens, UniProt Q14671 828-1176, C935G;R936H;Q939P)
# Outline: (§1)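 A centromeric plasmid in strain YBZ-1 co-expressed Pumilio-1 PUF domain libraries, randomized at the three base-contacting residues of each repeat, with matching RNA elements; the strain carries a LexA–MS2 coat fusion and a HIS3 reporter. After four days on SC-Leu (input) or SC-Leu-His + 0.5 mM 3-AT (selection), the repeat regions were PCR-amplified and Illumina-sequenced. The interaction score is the log change in variant frequency from input to selection, using log2 and a pseudocount of 1 where absent.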
# [2] = molecular target: PUM1 PUF domain R3-WCG (Homo sapiens, UniProt Q14671 828-1176, C935W;R936C;Q939G)
# Outline: as §1
# [3] = molecular target: T1, PUM1 PUF domain R6-YWV (Homo sapiens, UniProt Q14671 828-1176, N1043Y;Y1044W;Q1047V)
# T1 sequence: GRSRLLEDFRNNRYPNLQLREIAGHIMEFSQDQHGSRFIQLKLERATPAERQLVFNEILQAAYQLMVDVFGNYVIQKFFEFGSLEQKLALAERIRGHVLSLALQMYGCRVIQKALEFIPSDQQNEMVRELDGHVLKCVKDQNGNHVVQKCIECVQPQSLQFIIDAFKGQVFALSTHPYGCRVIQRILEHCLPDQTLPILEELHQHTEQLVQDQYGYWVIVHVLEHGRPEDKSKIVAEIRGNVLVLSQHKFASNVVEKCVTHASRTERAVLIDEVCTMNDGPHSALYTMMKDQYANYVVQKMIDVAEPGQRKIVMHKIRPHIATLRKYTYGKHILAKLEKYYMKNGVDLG
# Outline: as §1
# [4] = molecular target: T2, PUM1 PUF domain R6-SWA (Homo sapiens, UniProt Q14671 828-1176, N1043S;Y1044W;Q1047A)
# T2 sequence: T1 sequence with Y216S, V220A
# Outline: as §1
# [5] = molecular target: PUM1 PUF domain R5-RMP (Homo sapiens, UniProt Q14671 828-1176, C1007R;R1008M;Q1011P)
# Outline: as §1
# [6] = molecular target: PUM1 PUF domain R8-AYK (Homo sapiens, UniProt Q14671 828-1176, N1122A;Q1126K)
# Outline: as §1
# [7] = molecular target: PUM1 PUF domain R2-NRG (Homo sapiens, UniProt Q14671 828-1176, Y900R;Q903G)
# Outline: as §1
# [8] = molecular target: PUM1 PUF domain R8-RFL (Homo sapiens, UniProt Q14671 828-1176, N1122R;Y1123F;Q1126L)
# Outline: as §1
# [9] = molecular target: PUM1 PUF domain R4-PHM (Homo sapiens, UniProt Q14671 828-1176, N971P;Q975M)
# Outline: as §1
# [10] = molecular target: T3, PUM1 PUF domain R6-RYA (Homo sapiens, UniProt Q14671 828-1176, N1043R;Q1047A)
# T3 sequence: T1 sequence with Y216R, W217Y, V220A
# Outline: as §1
# [11] = molecular target: PUM1 PUF domain R5-LFQ (Homo sapiens, UniProt Q14671 828-1176, C1007L;R1008F)
# Outline: as §1
# [12] = molecular target: T4, PUM1 PUF domain R6-SYM (Homo sapiens, UniProt Q14671 828-1176, N1043S;Q1047M)
# T4 sequence: T1 sequence with Y216S, W217Y, V220M
# Outline: as §1
# [13] = molecular target: PUM1 PUF domain R4-SRC (Homo sapiens, UniProt Q14671 828-1176, N971S;H972R;Q975C)
# Outline: as §1
# [14] = molecular target: PUM1 PUF domain R8-RWR (Homo sapiens, UniProt Q14671 828-1176, N1122R;Y1123W;Q1126R)
# Outline: as §1
# [15] = molecular target: PUM1 PUF domain R5-SFS (Homo sapiens, UniProt Q14671 828-1176, C1007S;R1008F;Q1011S)
# Outline: as §1
# [16] = molecular target: PUM1 PUF domain R2-GWG (Homo sapiens, UniProt Q14671 828-1176, N899G;Y900W;Q903G)
# Outline: as §1
# [17] = molecular target: PUM1 PUF domain R7-RIL (Homo sapiens, UniProt Q14671 828-1176, S1079R;N1080I;E1083L)
# Outline: as §1
# [18] = molecular target: PUM1 PUF domain R1-RYL (Homo sapiens, UniProt Q14671 828-1176, S863R;R864Y;Q867L)
# Outline: as §1
# [19] = molecular target: PUM1 PUF domain R5-SAT (Homo sapiens, UniProt Q14671 828-1176, C1007S;R1008A;Q1011T)
# Outline: as §1
sequence,measurement,setting,value
GGCUAGAACUAGUGGAUCCCCCGGCGCCCGGCGGCUCGAGCCCGGGUAAGUGUAAGUAGUCUGCAUGCCGCCGGGCGCCAUGCCUGCAGGUCGACUCUAGAAAACAUG,binding signal,[1],4.47 log2 enrichment (interaction score)
same,binding signal,[2],4.13 log2 enrichment (interaction score)
GGCUAGAACUAGUGGAUCCCCCGGCGCCCGGCGGCUCGAGCCCGGGUAAGUGUAAUUAGUCUGCAUGCCGCCGGGCGCCAUGCCUGCAGGUCGACUCUAGAAAACAUG,binding signal,[1],4.31 log2 enrichment (interaction score)
GGCUAGAACUAGUGGAUCCCCCGGCGCCCGGCGGCUCGAGCCCGGGUAAGUGAAAAUAGUCUGCAUGCCGCCGGGCGCCAUGCCUGCAGGUCGACUCUAGAAAACAUG,binding signal,[3],4.97 log2 enrichment (interaction score)
same,binding signal,[4],3.21 log2 enrichment (interaction score)
GGCUAGAACUAGUGGAUCCCCCGGCGCCCGGCGGCUCGAGCCCGGGUAAGUGUAAAUAGUCUGCAUGCCGCCGGGCGCCAUGCCUGCAGGUCGACUCUAGAAAACAUG,binding signal,[5],0.45 log2 enrichment (interaction score)
same,binding signal,[6],2.5 log2 enrichment (interaction score)
same,binding signal,[4],1.55 log2 enrichment (interaction score)
same,binding signal,[7],2.44 log2 enrichment (interaction score)
same,binding signal,[8],4.7 log2 enrichment (interaction score)
same,binding signal,[9],4.14 log2 enrichment (interaction score)
same,binding signal,[10],3.02 log2 enrichment (interaction score)
same,binding signal,[11],2.45 log2 enrichment (interaction score)
same,binding signal,[12],2.79 log2 enrichment (interaction score)
same,binding signal,[13],4.65 log2 enrichment (interaction score)
same,binding signal,[14],6.58 log2 enrichment (interaction score)
GGCUAGAACUAGUGGAUCCCCCGGCGCCCGGCGGCUCGAGCCCGGGUAAGUGUCAAUAGUCUGCAUGCCGCCGGGCGCCAUGCCUGCAGGUCGACUCUAGAAAACAUG,binding signal,[5],4.09 log2 enrichment (interaction score)
same,binding signal,[15],3.78 log2 enrichment (interaction score)
GGCUAGAACUAGUGGAUCCCCCGGCGCCCGGCGGCUCGAGCCCGGGUAAGUGUAAAGAGUCUGCAUGCCGCCGGGCGCCAUGCCUGCAGGUCGACUCUAGAAAACAUG,binding signal,[16],2.13 log2 enrichment (interaction score)
GGCUAGAACUAGUGGAUCCCCCGGCGCCCGGCGGCUCGAGCCCGGGUAAGUGUAAAAAGUCUGCAUGCCGCCGGGCGCCAUGCCUGCAGGUCGACUCUAGAAAACAUG,binding signal,[16],3.32 log2 enrichment (interaction score)
same,binding signal,[7],2.91 log2 enrichment (interaction score)
GGCUAGAACUAGUGGAUCCCCCGGCGCCCGGCGGCUCGAGCCCGGGUAAGUUUAAAUAGUCUGCAUGCCGCCGGGCGCCAUGCCUGCAGGUCGACUCUAGAAAACAUG,binding signal,[17],2.38 log2 enrichment (interaction score)
GGCUAGAACUAGUGGAUCCCCCGGCGCCCGGCGGCUCGAGCCCGGGUAAGCGUAAAUAGUCUGCAUGCCGCCGGGCGCCAUGCCUGCAGGUCGACUCUAGAAAACAUG,binding signal,[6],4.11 log2 enrichment (interaction score)
same,binding signal,[8],5.36 log2 enrichment (interaction score)
same,binding signal,[14],7 log2 enrichment (interaction score)
GGCUAGAACUAGUGGAUCCCCCGGCGCCCGGCGGCUCGAGCCCGGGUAAGUGUAUAUAGUCUGCAUGCCGCCGGGCGCCAUGCCUGCAGGUCGACUCUAGAAAACAUG,binding signal,[9],5.12 log2 enrichment (interaction score)
GGCUAGAACUAGUGGAUCCCCCGGCGCCCGGCGGCUCGAGCCCGGGUAAGUGUAAAUUGUCUGCAUGCCGCCGGGCGCCAUGCCUGCAGGUCGACUCUAGAAAACAUG,binding signal,[18],2.71 log2 enrichment (interaction score)
GGCUAGAACUAGUGGAUCCCCCGGCGCCCGGCGGCUCGAGCCCGGGUAAGUGUAAAUCGUCUGCAUGCCGCCGGGCGCCAUGCCUGCAGGUCGACUCUAGAAAACAUG,binding signal,[18],2.26 log2 enrichment (interaction score)
GGCUAGAACUAGUGGAUCCCCCGGCGCCCGGCGGCUCGAGCCCGGGUAAGUGUGAAUAGUCUGCAUGCCGCCGGGCGCCAUGCCUGCAGGUCGACUCUAGAAAACAUG,binding signal,[19],2.75 log2 enrichment (interaction score)
